Screening data from PubChem BioAssay.
ST2 IL33 inh: IL1RL1 inhibition. AlphaLISA ST2-Fc/biotin-IL-33 interaction, 1 h. Q01638. hit rate 2.3% among 78,000. inhibition, % for hits at 17 µM; in the data active means inhibition above about 30%
Target sequence (Q01638 whole entry, looked up): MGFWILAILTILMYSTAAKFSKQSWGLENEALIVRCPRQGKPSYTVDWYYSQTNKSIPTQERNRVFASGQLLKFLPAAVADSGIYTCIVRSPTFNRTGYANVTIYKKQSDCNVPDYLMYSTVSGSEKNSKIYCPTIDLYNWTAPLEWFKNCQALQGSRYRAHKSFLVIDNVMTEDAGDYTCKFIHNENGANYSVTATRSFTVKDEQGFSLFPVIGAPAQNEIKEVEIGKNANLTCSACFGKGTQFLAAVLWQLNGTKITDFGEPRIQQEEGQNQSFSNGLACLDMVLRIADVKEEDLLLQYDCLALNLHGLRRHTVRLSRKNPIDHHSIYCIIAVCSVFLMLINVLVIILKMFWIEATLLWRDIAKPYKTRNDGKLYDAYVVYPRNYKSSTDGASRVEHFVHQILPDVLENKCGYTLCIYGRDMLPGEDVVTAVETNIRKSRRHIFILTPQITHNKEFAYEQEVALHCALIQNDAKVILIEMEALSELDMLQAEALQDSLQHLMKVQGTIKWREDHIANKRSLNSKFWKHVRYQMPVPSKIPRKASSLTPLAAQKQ
The depositor's hits bear a star; i = inactive. Many of the other results were omitted from the sample, so hits are more common in it than they were.

SMILES | ST2 IL33 inh
C=CCN1C(=O)NC(=O)/C(=C/c2ccc(OCc3ccccc3F)cc2)C1=O | i
CCOc1ccc(/C=C2\N=C(c3cccc(C)c3)OC2=O)cc1 | i
COc1ccc([N+](=O)[O-])cc1NC(=O)c1ccoc1C | i
O=C(c1ccc(C2CCCO2)s1)N1C[C@@H]2[C@H](C1)[C@H]1CC[C@@H]2O1 (stereo partly drawn) | i
Cc1ccc(-n2nc3ccc(NC(=O)c4ccc5c(c4)OCCO5)cc3n2)cc1Cl | 34%*
Nc1ncnc(N2CCN(CCO)CC2)c1[N+](=O)[O-] | i
O=S(=O)(c1ccc(Cl)cc1)N(CCCN1CCOCC1)Cc1cccs1 | i
COc1ccccc1/C=C/CN1CCNC(=O)C1CC(=O)NCc1ccc2c(c1)CCN2C (stereo not drawn) | i
Cc1ccc(-n2c(SCC(=O)N3CCCCC3)nc3c(c2=O)SCC3)cc1 | i
Cc1ccc(OCc2nc(-c3ccccc3)no2)c(Br)c1 | i
CCCn1cnc2cc(NCc3ccncc3)ccc21 | i
CS(=O)(=O)c1ccc(CN2C[C@H](O)C[C@H]2c2nc(-c3ccc(F)cc3)no2)cc1 | i
COc1cc(O)c2c(c1)OC(c1ccc(O)c(O)c1)CC2=O (stereo not drawn) | i
COc1ccc(Cl)cc1Nc1ncnc2c1cnn2-c1ccc(Cl)cc1 | i
COc1ccc(Cc2c(O)nc3n(c2=O)CCCS3)cc1 | i
CCOc1cc(C=C2C(=O)c3ccccc3C2=O)ccc1OC(C)C(=O)O (stereo not drawn) | i
CC1=C(C(=O)Nc2cc(C)ccn2)C(c2ccccc2)C2=C(CCCC2=O)N1 (stereo not drawn) | i
COc1ccc(-c2csc(/C(C#N)=C/c3cccc(F)c3)n2)cc1 | 43%*
O=C1c2ccccc2C(=O)C1c1ccc(-c2ccccc2)cc1 | i
O=C(Nc1sc2c(c1C(=O)NC1CCS(=O)(=O)C1)CCCC2)c1ccco1 (stereo not drawn) | i
COc1ccccc1CCc1nc(CC2CCN(C)CC2)no1 | i
O=[N+]([O-])c1cc2c(cc1CN1CCN(c3ccc(F)cc3)CC1)OCO2 | 36%*
CCN1C(=O)N(CCCc2cccnc2)C(=O)C12CCN(Cc1cnc(-c3ccccc3)s1)CC2 | i
C(=C\c1ccccn1)/c1cccc(-n2cnnc2)c1 | i
Cc1ccc2[nH]c3c(c2c1)CCC1C3=NNC1c1ccco1 (stereo not drawn) | 37%*
SMILES | ST2 IL33 inh
Fc1cccc(-c2cnnc(N3CCN(C/C=C/c4ccccc4)CC3)n2)c1 | i
CCOC(=O)c1c(NC(=O)c2noc3c2CCc2ccccc2-3)sc(C(C)=O)c1C | i
Cc1ccccc1C(=O)Nc1c2c(nn1-c1ccccc1C)CSC2 | i
CN(C)c1ccc(/C=C/c2c([N+](=O)[O-])c(=O)n(C)c(=O)n2C)cc1 | i
COc1cc(/C=C2/SC(=O)NC2=O)ccc1O | i
O=C1CC(C(=O)Nc2cccc(Cl)c2)SC(=Nc2ccc(Cl)cc2)N1 (stereo not drawn) | i
N#CC1=C(N)Oc2nc[nH]c(=O)c2C1c1ccccc1Cl (stereo not drawn) | 94%*
N#Cc1ccc(C(=O)Nc2ccc(-c3nc4ccccc4s3)cc2)cc1 | 32%*
O=C(NCC1CCS(=O)(=O)C1)c1csc2nc(-c3cccc(C(F)(F)F)c3)cn12 (stereo not drawn) | i
O=[N+]([O-])c1cccc(-c2noc([C@@H]3C[C@@H](O)CN3Cc3ccc(CO)o3)n2)c1 | 58%*
O=C(CSc1nnc(-c2ccco2)n1-c1ccccc1)NCC1CCCO1 (stereo not drawn) | i
Cc1ccnc(Nc2nc(-c3ccc(O)c(O)c3)cs2)c1 | 44%*
COC(=O)CN(c1cccc(OC)c1)S(=O)(=O)c1ccc(Cl)cc1 | i
CC1=C[C@@H](CNC(=O)c2ccncc2)[C@H](C(C)C)C[C@H]1CC(=O)NCc1ccc(C#N)cc1 | i
CC(=O)Nc1ccc(S(N)(=O)=O)cc1 | i
Cc1cc2c(cc1[N+](=O)[O-])C(=O)c1cc3ccccc3nc1-2 | 36%*
CCCCN(C)CCCNC(=O)CN1C(=O)/C(=C\c2cccc(Cl)c2)Sc2ccccc21 | 43%*
Cc1csc(=Nc2ccccc2)n1CC(=O)c1ccc(Cl)cc1 | 36%*
CC[C@H](NC(=O)c1cccc(NCc2ccccn2)c1C)c1ccccc1 | i
CSc1nc2ccc(NC(=O)CCSc3ccccc3)cc2s1 | i
Cn1c(=O)c(/C=C/c2cccs2)nc2ccccc21 | 36%*
CC(=O)c1c(C)nc2nonc2c1N=CN(C)C | i
CCOc1ccc(-c2cc3cc(OC)c(OC)cc3c(CC)n2)cc1 | i
CCOc1ccc(C(=O)Nc2c3c(nn2-c2ccc(OC)cc2)CS(=O)C3)cc1 (stereo not drawn) | i
COc1ccc(CCN=CC2=C(O)CC(c3ccccc3)CC2=O)cc1OC (stereo not drawn) | i
SMILES | ST2 IL33 inh
O=C(O)CSc1nnc(-c2ccco2)n1-c1ccccc1C(F)(F)F | i
CC(C)c1ccc(S(=O)(=O)N=C2C=CC(=O)c3ccccc32)cc1 | 45%*
NC(CC(O)c1ccc([N+](=O)[O-])cc1)C(Cl)(Cl)Cl (stereo not drawn) | i
N#CC1=C(N)OC2=C(C(=O)CCC2)C1c1ccc(Br)s1 (stereo not drawn) | i
CCN(CCCNC(=O)c1cccn1-c1nnc(N2CCCCC2)s1)Cc1ccccc1 | i
O=[N+]([O-])c1ccc(S(=O)(=O)N2CCN(c3ccc(Cl)cc3)CC2)cc1 | 33%*
CCOc1ccc(NC(=O)CN2N=NC3C(=O)N(c4ccc(Cl)cc4)C(=O)C32)cc1 (stereo not drawn) | i
COc1ccc([N+](=O)[O-])cc1NC(=O)c1cc2cc3ccc(C)cc3nc2s1 | 46%*
CCc1cccc(C)c1NS(=O)(=O)c1cccc2cccnc12 | i
CC(C)N(C(=O)C1CCCN1S(=O)(=O)c1cccc2nsnc12)C1CCCCC1 (stereo not drawn) | i
Cc1ccc(F)cc1N1C(=O)C2C3C=CC(C3)C2C1=O (stereo not drawn) | i
O=[N+]([O-])c1cccc2c(Br)[nH]nc12 | i
Cc1ccc(/C=c2\sc3nnc(-c4ccccc4Cl)n3c2=O)o1 | 37%*
CN1CCN(c2nc(-c3ccc(C(N)=O)cc3)nc3c2CCNC3)CC1 | i
CC(=O)c1cccc(NC(=O)CN(C)S(=O)(=O)c2ccc(C)cc2)c1 | i
Cc1ccc(OCC(=O)N2CCN(c3ccccc3)CC2)cc1C | i
CCc1ccccc1-c1nc(OC)nc(OC)n1 | i
Cc1nc(CCNC(=O)c2cn(Cc3ccc(F)cc3)nn2)nc2c1CCCC2 | i
CCC/C=C/c1ccc(C(=O)NCC)cn1 | i
CCOC(=O)C1=C(C)N=C2SCCC(=O)N2C1c1ccc(OCCC(C)C)c(OC)c1 (stereo not drawn) | i
COc1cc(CN2CCCCCC2)c([N+](=O)[O-])cc1OC | i
Cc1ccc(CN2CCSc3ccc(C(=O)NCc4ccc5c(c4)OCO5)cc32)cc1 | i
O=C(CC1CCCCC1)Nc1cccnc1 | i
